Assay results reported in PubChem BioAssay AID1008 (NMMLSC, 2008).
Among all 190,000 compounds or so, about 240 (0.13%) were called active. Rule as the data show it: active = inhibition above about 40%. This excerpt belongs to a sample that is enriched for actives.

Molecular target: Bcl-2-related protein A1 (Homo sapiens) (UniProt Q16548)
Assay: inhibitors of Bim binding to Bfl-1, primary screen, biochemical, multiplexed, bead-based flow cytometry (AID 1008);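 also: 0% = wells without compound plus tracer and 100% = blocker peptide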
Conditions: Bim-Bfl-1 binding inhibition, at 10 µM, stronger effect = higher value

Sequence of Bcl-2-related protein A1 (Homo sapiens) (Q16548 whole entry, looked up): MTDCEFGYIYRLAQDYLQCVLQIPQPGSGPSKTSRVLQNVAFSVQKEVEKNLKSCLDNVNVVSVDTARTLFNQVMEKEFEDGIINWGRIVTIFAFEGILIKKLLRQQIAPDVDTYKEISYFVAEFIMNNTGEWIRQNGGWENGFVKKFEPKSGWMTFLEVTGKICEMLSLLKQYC

inhibition, inactive:
Cc1ccc2c(c1)C1CN(C)CCC1N2C(=S)Nc1ccc(OC(F)F)cc1 (configuration not stated) -7%
Cc1cccc(NC(=S)NCCN(C2CCCCC2)C2CCCC2)c1 -2%
Cc1cc([N+](=O)[O-])ccc1NC1CCCC1 -7%
Cc1ccc(C2CCN(C(=S)Nc3cccc(Cl)c3)C2)cc1 (configuration not stated) -4%
O=C(Nc1nc(-c2cccnc2)cs1)c1ccccc1F -9%
CC1(C)C2CCC1(C)C(OC(=O)c1ccc(O)cc1)C2 (configuration not stated) 2%
O=C(NNC(=O)C1C2CCC(C2)C1C(=O)O)c1ccc(Cl)cc1 (configuration not stated) -8%
Cc1cc(Cl)c(S(=O)(=O)Nc2ccc3c(c2)OCCO3)cc1OCC(N)=O -2%
CN(C(=O)CSc1nnc(Nc2ccccc2)s1)C1CCS(=O)(=O)C1 (configuration not stated) -5%
COC(=O)c1cc2occc2n1Cc1nc(-c2ccccc2C)oc1C 0%
COc1cccc(CNC(=O)CCN2C(=S)NC(C)(C)CC2C)c1 (configuration not stated) -5%
Cc1ccc(CC(=O)Nc2ccc(OC(F)F)c(Cl)c2)cc1C -6%
CC(=O)C1=C(C)NC2=C(C(=O)CC(C)(C)C2)C1C (configuration not stated) -2%
Cc1cc(Cl)c(S(=O)(=O)NCCC(=O)O)cc1OCC(N)=O -15%
C=CCNc1nc(Nc2ccc(Cl)cc2)nc(OC)n1 -6%
Cc1ccc(N(C(=O)c2ccc(CN3CCOCC3)o2)C(C(=O)NCCC(C)C)c2cccs2)c(C)c1 (configuration not stated) -7%
COc1cc(OC)c(C(=O)OCC(=O)N2CC(=O)Nc3ccccc32)cc1OC -1%
Cc1cc(NC(=O)CSc2nnc(Nc3ccccc3F)s2)no1 -8%
CC1Cc2ccccc2N1C1=CC(=O)CC(C)(C)C1 (configuration not stated) -4%
COc1cc(NC(=S)NCCSc2ccc(C)cc2)cc(OC)c1 -1%
S=c1ccc2ccccc2[nH]1 -4%
CCCCNC(=S)N/N=C1\CCCCc2ccccc21 0%
COC(=O)COc1ccc(C2NC(=O)NC(C)=C2C(=O)NCc2ccccc2)cc1OC (configuration not stated) -9%
O=C(/C=C/c1ccc(Cl)cc1)N1CCN(c2ccccc2[N+](=O)[O-])CC1 2%
Cc1nnc(-c2ccc(Oc3ccc(C)c(C)c3)c([N+](=O)[O-])c2)o1 9%
CCc1ccc(C2C(C#N)=C(N)N(N(C)C)C3=C2C(=O)CCC3)s1 (configuration not stated) 0%
CCn1c(CNC(=O)c2ccco2)nnc1SCC(=O)Nc1cccc(F)c1 -1%
CCc1nnc(NC(=O)/C=C/c2ccc(C)o2)s1 -1%
CCc1nnc(NS(=O)(=O)c2ccc(NC(=S)NC(=O)/C=C/c3cccs3)cc2)s1 1%
COc1ccc(C(=O)CSc2nnnn2C)c(OC)c1 -5%
CC(C)n1c(O)c(N=Nc2ccccn2)c2ccccc21 -1%
CCOc1ccc(C(CC(=O)O)n2cnnn2)cc1OC (configuration not stated) -4%
COc1cccc(C(O)Cc2nc3ccccc3n2C)c1OC (configuration not stated) -3%
COc1ccc(CC(=O)NCc2nnc(SCC(=O)Nc3ncc(C)s3)n2C)cc1 -5%
Cn1cc(CN2CCC(C(O)CCc3ccccc3)CC2)c(-c2ccccc2F)n1 (configuration not stated) -5%
COc1cccc(-n2c(=S)sc3c(=O)n(-c4ccccc4OC)c(SCC4OCCO4)nc32)c1 -3%
CCc1cccc(CC)c1NC(=S)NCc1ccc2[nH]c(C)cc2c1 -2%
O=C(O)CCS(=O)(=O)c1ccc(-c2ccccc2)cc1 0%
CCOc1cc(CNn2c(C)nnc2SCC(=O)NC(C)(C)C)ccc1OCC(=O)NC(C)(C)C -7%
CCc1ccc(NC2Nc3cc(C)nn3S2)cc1 (configuration not stated) -1%
CCc1ccc(NC(=O)C(=O)N/N=C(\C)CC(=O)NCCOC)cc1 -3%
COc1cccc(CNC(=O)CCC2CCCN(Cc3ccc(OC(F)F)cc3)C2)c1 (configuration not stated) -4%
O=C(Cc1ccc(F)cc1)N/N=C/c1ccc2c(c1)OCO2 -2%
CCOC(=O)c1cnc2[nH]c3ccccc3n2c1=O -8%
C/C(CC(=O)Nc1cccc(F)c1)=N\NC(=O)C(=O)NC1CCCCC1 0%
CCOC(=O)C1(Cc2cccc(OC)c2)CCCN(S(=O)(=O)c2cccnc2)C1 (configuration not stated) -2%
Cc1ccc(C2=N/C(=C\c3ccc(OS(=O)(=O)c4ccc(C)cc4)cc3)C(=O)O2)cc1 -2%
O=C(CCC(=O)Nc1ccccc1)N/N=C/c1ccccc1F -4%
OC1CCCN(c2ncnc3c2nnn3Cc2c(F)cccc2Cl)C1 (configuration not stated) 4%
O=C(NCC1CCN(Cc2ccccc2Cl)CC1)Nc1cccc(Cl)c1 -6%
CC(C)C(C)(C#N)NC(=O)CSc1nc2scc(-c3ccccc3)c2c(=O)[nH]1 (configuration not stated) 3%
O=C(CN1CCCCCC1)NCCN1C(=O)S/C(=C\c2ccccc2Cl)C1=O -4%
